p53ts 32C kill = cytotoxicity in p53ts cells at permissive temperature; AID 924; Potency, µM (titrated, usually from 46.1 µM), for the others: at the highest dose activity change, negative = cytotoxicity, most hits filed as cytotoxic; H1299-p53A138V at 32C, ATP luminescence viability, 24 h; 130,000 compounds, 0.93% hits;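 also: potency is read from the fitted curve at half-maximal effect; 0% = DMSO and -100% = full killing by reference compound; nearly all actives have a fitted effect of over 55% in size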
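H1299-p53 A138V cells (temperature-sensitive p53) exposed 24 h to up to 46 uM compound at 32C, where p53 is wild-type in conformation. Viability read as ATP luminescence and normalised to DMSO and 100 uM tamoxifen. AC50 fitted with the Hill equation.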
Peg3 imprint = genomic imprint erasure induction | mouse ES Peg3-LacZ reporter, beta-gal luminescence, 40 h | Potency, µM (titrated, usually from 60.7 µM), without a hit: top-dose activity change, positive = activation, most hits filed as activators | 110,000 compounds, 0.02% hits | AID 1948; also: potency is read from the fitted curve at half-maximal effect
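Each well holds 300 Peg3LacZ-Neo (maternal) female ES cells incubated 40 h at 37C, 5% CO2. LacZ is measured by BetaGlo luminescence, with AC50 and maximum efficacy derived from dose-response curves.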
Luciferase inh = blocks Photinus pyralis firefly luciferase activity | 72,000 compounds, 2.2% hits | Potency, µM (series often up to 57.1 µM), for the others: top-dose activity change, negative = inhibition, usual class: inhibitors | P08659 | purified firefly luciferase, luminescence, 8 min; also: potency is read from the fitted curve at half-maximal effect; % is scaled to controls: 0 for no effect and ±100 for the full control effect; nearly all actives have a fitted effect of over 40% in size
Target sequence (P08659 whole entry, looked up): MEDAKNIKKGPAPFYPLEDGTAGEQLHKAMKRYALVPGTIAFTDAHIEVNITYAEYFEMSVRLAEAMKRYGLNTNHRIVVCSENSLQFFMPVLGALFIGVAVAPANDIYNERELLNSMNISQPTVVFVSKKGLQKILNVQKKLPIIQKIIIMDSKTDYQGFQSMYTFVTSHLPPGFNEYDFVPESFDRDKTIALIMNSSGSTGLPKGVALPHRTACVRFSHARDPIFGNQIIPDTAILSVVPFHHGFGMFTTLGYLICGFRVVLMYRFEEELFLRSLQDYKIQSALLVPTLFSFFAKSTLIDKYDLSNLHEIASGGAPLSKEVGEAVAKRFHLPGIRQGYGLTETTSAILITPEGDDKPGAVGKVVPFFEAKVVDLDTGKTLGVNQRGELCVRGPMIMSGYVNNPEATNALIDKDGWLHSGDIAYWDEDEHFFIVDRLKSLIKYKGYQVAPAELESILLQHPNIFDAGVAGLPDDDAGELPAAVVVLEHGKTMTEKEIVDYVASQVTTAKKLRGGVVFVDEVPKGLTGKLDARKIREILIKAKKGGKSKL
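Luminescence read-out after 8 min at room temperature; enzyme reaction used luciferin plus 10 uM ATP (linear range) in imidazole buffer pH 7.2 with KCl, MgCl2, Tween 20 and BSA. Each sample was run as a titration.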
IMPase inh = IMPase inhibition in cells. CHO-M1 cells, IP1 accumulation, HTRF TR-FRET ratio. inhibition (IP1 accumulation), % at 46.1 µM. 120,000 tested, under 10 active. AID 901; active = well fitted curve in the direction sought with a large enough effect in the signal ratio, not every such curve was filed as active; inconclusive = small, poorly fitted or top-dose-only effect, or a change in a side signal; inactive = no such curve, though single readings can be large or run the other way; the % refers to the signal ratio;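 also: cells stimulated with carbachol in lithium chloride buffer; plate controls were DMSO basal wells for no effect and reference inhibitor wells for full effect; higher means more IMPase inhibition seen as more IP1 and lower FRET ratio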
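Measured: the HTRF emission ratio (665/620 nm) plus the 620 nm donor channel, each fitted to the Hill equation to give AC50. Cells were CHO-M1 given compounds up to 46 uM and a 30 min carbachol stimulation at 37C.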
p53ts 39C tox = p53ts cell cytotoxicity, nonpermissive temperature. H1299-p53A138V viability at 39C, ATP luminescence, 24 h. Potency, µM (series often up to 46.1 µM), for inactives: at the highest dose activity change, negative = cell killing, hits mostly cytotoxic. 130,000 compounds, 1.5% hits. AID 902; also: potency is read from the fitted curve at half-maximal effect; % is scaled to controls: 0 for no effect and ±100 for the full control effect; nearly all actives have a fitted effect of over 55% in size
IkB signaling = inhibitors of IkB signaling in ABC-DLBCL cells | ABC-DLBCL IkBa-CBG/CBR dual luciferase ratio, 4 h; response scale: scaled: untreated 0%, proteasome inhibitor 100% | Potency, µM (titrated, usually from 57.1 µM), inactives show at the highest dose IkBa stabilization activation | 110,000 compounds, 0.04% hits | AID 445; active = well fitted curve in the direction sought with a large enough effect in the signal ratio, not every such curve was filed as active; inconclusive = small, poorly fitted or top-dose-only effect, or a change in a side signal; the % refers to the signal ratio;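 also: potency is read from the fitted curve at half-maximal effect; the direction sought is a rising ratio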
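Curves were fitted separately to fusion (green), unfused (red) and ratio luminescence, then classed by r2, magnitude and activity. Cells: OCI-Ly3, 4 h compound plus doxycycline at 37C; 10 uM MG-132 defined full response.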
* marks the source's active call; other numbers are inactive results; ? = inconclusive; / = no result given; ! = not confirmed by another sample; [ ] = remark or other dose. This is one part of a sample in which hits are shown more often than they occur. Unless noted, calls follow the shape of the dose curve; as a rule, active = well fitted curve in the direction sought with a large enough effect; inconclusive = small, poorly fitted or top-dose-only effect, or another doubt; inactive = no such curve, though single readings can be large; an effect the other way counts as inactive or inconclusive.

SMILES	p53ts 32C kill	Peg3 imprint	Luciferase inh	IMPase inh	p53ts 39C tox	IkB signaling
Cc1cnc(CNc2cc(-c3ccccc3CN(C)C)ncn2)cn1	-12%	-11%	1%[2.29 µM]	/	-3%	0%[11.4 µM]
CCOC(=O)c1c(C)[nH]c(C(=O)COC(=O)C2CC2C)c1C (stereo unspecified)	-2%	-7%	10µM*	1	-1%	0%
CCOc1ccc2oc(=O)cc(CN3CCN(C(=O)c4ccc(OC)c(OC)c4)CC3)c2c1	4%	-14%[10.9 µM]	/	/	-26%	0%
Cc1oc(-c2cccc(Cl)c2)nc1CN1CCC(C(=O)NC(C)c2ccccc2)CC1 (stereo unspecified)	0%	-16%[10.9 µM]	/	/	-6%	?
Cc1cccc(C(=O)NC2=NC(c3ccc(Cl)cc3)CC(=O)N2)c1 (stereo unspecified)	-10%	/	/	/	/	/
Fc1ccc(-c2nnc(-c3ccc(Cl)cc3Cl)o2)cc1	5µM*	-50%	1.3µM*	-7	13µM*	?
N#CCc1nc(CSc2nc3ccccc3o2)cs1	-4%	-26%	-10%	2	-8%	1%
CCc1ccc(-n2nc(CO)c(C(=O)NC)n2)cc1	?	-6%[10.9 µM]	/	/	16µM*	-1%
Clc1ccc(OCc2nc(-c3ccncc3)no2)c(Cl)c1	?	-25%	16µM*	4	?	?
CNC1=C(Br)C(=O)c2ccncc2C1=O	0.79µM*	-84%	/	/	2µM*	/
Cc1cc(C)c2c(=O)n(CC(=O)NCCCN3CCN(c4ccccc4F)CC3)sc2n1	-14%	-84%	13µM*	12	7%	?
CSc1nc(N)c2ncn([C@H]3O[C@H](COP(=O)(O)OP(=O)(O)O)[C@@H](O)[C@@H]3O)c2n1	5%	2%	-18%	-5	-1%	0%
Cc1ccc(C2c3c(-c4ccccc4O)n[nH]c3C(=O)N2CCCO)cc1 (stereo unspecified)	19%	-10%[10.9 µM]	/	/	1%	?
Cc1cccc2c1-c1sc(C(=O)Nc3ccccc3C(N)=O)cc1CO2	?	-36%[10.9 µM]	/	/	13µM*	?
CCc1cc(C(=O)Cc2nc3ccccc3[nH]2)c(O)cc1O	-1%	-16%	10µM*	3	-19%	1%
COc1ccc(O[C@H]2C=C[C@@H](c3ccccc3)O[C@H]2COC(=O)CC/C(C)=N/O[C@@H]2O[C@H](COC(C)=O)[C@H](OC(C)=O)[C@H](OC(C)=O)[C@H]2OC(C)=O)cc1	-4%[9.22 µM]	/	2%[11.4 µM]	/	9%[9.22 µM]	/
COc1ccc(-n2cc(-c3ccc4c(c3)OCO4)n(CC(=O)Nc3cc(Cl)ccc3C)c2=O)cc1	10µM*	-12%[10.9 µM]	/	2	10µM*	?
CCCOc1ccc(NC(=O)CC2C(=O)N(c3ccc(C)cc3)C(=O)N2C(C)C)cc1 (stereo unspecified)	1%	-1%[10.9 µM]	/	/	-16%	1%
O=[N+]([O-])c1ccc(Cl)c(-c2ccc(/C=N/c3c(-c4ccco4)nc4ccccn34)o2)c1	/	/	/	-1	/	/
CCOc1ccc2c(ccc(/C=C\c3cc(C)c4cccnc4c3O)[n+]2C)c1	-17%[9.22 µM]	-26%[10.9 µM]	-11%[11.4 µM]	/	-28%[9.22 µM]	?
Cc1cccc(CS(=O)(=O)c2ncc(Cl)c(C(=O)Nc3nnc(C(C)C)s3)n2)c1	16µM*	-23%[10.9 µM]	/	/	5µM*	4%
Nn1c(Nc2ccccc2)nc2sc3c(c2c1=O)CCC3	-22%	-16%	20µM*	-5	-20%	?
CC(C)C1O[C@H](/C=C\c2ccccc2)OCC1(C)C (stereo partly specified)	/	-10%[10.9 µM]	/	/	/	/
COc1ccccc1OCC(=O)Nc1ccccn1	10µM*	-92%	10µM*	4	7.9µM*	?
O=C1c2oc3ccc(Cl)cc3c(=O)c2C(c2cccnc2)N1Cc1ccco1 (stereo unspecified)	?	-30%	13µM*	3	?	1%
SMILES	p53ts 32C kill	Peg3 imprint	Luciferase inh	IMPase inh	p53ts 39C tox	IkB signaling
O=S(=O)(c1cccc(Cl)c1)n1c(/C=C/c2ccccc2Cl)nc2ccccc21	1.3µM*	-84%[10.9 µM]	/	/	1µM*	6%
COc1ccc(OCC(O)Cn2c(=N)n(CCN3CCCCC3)c3ccccc32)cc1 (stereo unspecified)	-28%	-23%	1%	14	13µM*!	-1%
Cn1c(SC2=CS(=O)(=O)c3ccccc32)nc2ccccc21	?	-23%	-2%	12	13µM*	?
CC(=O)OC[C@@H]1O[C@@H](O/N=C2/C[C@@H](O)[C@@H](O)[C@@H]3[C@@H]4C(=O)N(C(C)(C)C)C(=O)[C@H]4CC[C@@H]23)[C@H](OC(C)=O)[C@H](OC(C)=O)[C@@H]1OC(C)=O	7%[9.22 µM]	/	0%[11.4 µM]	/	17%[9.22 µM]	/
Cc1ccc(-c2nc3cc(N)ccc3o2)cc1	4µM*	-79%	2.5µM*	-22	4µM*	6%
CCOC(=O)c1cnc(SCC(=O)c2ccccc2)nc1N	-28%	-64%	4µM*	4	-27%	4%
COc1ccc(CSc2nc3ncccc3[nH]2)cc1	16µM*	/	/	/	/	/
Nc1nc(Sc2ccc([N+](=O)[O-])c3nonc23)c2[nH]cnc2n1	?	-41%[10.9 µM]	-15%[11.4 µM]	/	?	4µM*
CC(=O)OCC1OC(c2ccc3c(c2)OCO3)C=CC1OC(C)=O (stereo unspecified)	6%[9.22 µM]	/	/	/	4%[9.22 µM]	/
CC(C)c1ccc(NS(=O)(=O)c2ccc3nc(-c4ccccc4)[nH]c3c2)cc1	?	-12%[10.9 µM]	/	5	20µM*	?
N=C(N)SCC(=O)O	-1%[9.22 µM]	-2%[10.9 µM]	3%[11.4 µM]	/	5%[9.22 µM]	0%[11.4 µM]
CC1CCN(Cc2nc3c(c(=O)n(C)c(=O)n3C)n2Cc2c(F)cccc2Cl)CC1	6%	-3%	4%	/	8%	0%
Cc1cc(N2CCCCC2)n2ncc(-c3ccc(Cl)cc3)c2n1	-4%	-8%	13µM*	8	-3%	?
Cc1nc2cc(CO)ccc2s1	2%	-3%	-35%	-9	-2%	1%
COc1ccc(CCCc2nnc(SCC(=O)Nc3ncc(C)s3)o2)cc1	-28%	-22%	16µM*	9	?	-3%
Cc1ccc(N=Nc2c(O)c(S(=O)(=O)O)cc3cc(S(=O)(=O)O)ccc23)c(C)c1	-2%[9.22 µM]	-17%[10.9 µM]	-18%[11.4 µM]	/	7%[9.22 µM]	-4%[11.4 µM]
CC1(O)C(=O)C=C2C=C(CCCCOCc3ccccc3)OC=C2C1=O (stereo unspecified)	0%[9.22 µM]	/	/	/	13%[9.22 µM]	/
CCCCCCCCCCCC1=C(O)C(=O)C=C(O)C1=O	13µM*	-4%	-17%	25	13µM*	0%
CCCCN(C)S(=O)(=O)c1ccc(C(=O)Nc2ccc(-c3nc4ccc(C)cc4s3)cc2)cc1	0%	25%[10.9 µM]	/	/	-6%	-4%
O=C(Nc1ccc(Cl)cc1)Nc1ccccc1C(=O)NCc1ccco1	-1%	-76%	7.9µM*	1	-15%	?
CC(=O)Nc1ccc(-c2cn3ccsc3n2)cc1	10µM*	-48%	16µM*	1	?	7%
COc1cc(C(=O)Nc2cc(C)ccn2)cc(OC)c1OC	0%	-15%	0%	3	-16%	1%
O=C(NCCO)c1ccc(Cl)cc1	-4%[9.22 µM]	8%[10.9 µM]	2%[11.4 µM]	/	-9%[9.22 µM]	0%[11.4 µM]
